Screening results (PubChem BioAssay)
LmPK inh: LmPK (Leishmania mexicana) enzyme inhibition | Potency, µM (series often up to 57.5 µM), inactives show top-dose activity change, negative = inhibition, most hits filed as inhibitors | Q27686 | hit rate 0.37% among 290,000 | purified LmPK, Kinase-Glo ATP luminescence, 1 h; also: potency is read from the fitted curve at half-maximal effect; % is scaled to controls: 0 for no effect and ±100 for the full control effect
Target sequence (Q27686 whole entry, looked up): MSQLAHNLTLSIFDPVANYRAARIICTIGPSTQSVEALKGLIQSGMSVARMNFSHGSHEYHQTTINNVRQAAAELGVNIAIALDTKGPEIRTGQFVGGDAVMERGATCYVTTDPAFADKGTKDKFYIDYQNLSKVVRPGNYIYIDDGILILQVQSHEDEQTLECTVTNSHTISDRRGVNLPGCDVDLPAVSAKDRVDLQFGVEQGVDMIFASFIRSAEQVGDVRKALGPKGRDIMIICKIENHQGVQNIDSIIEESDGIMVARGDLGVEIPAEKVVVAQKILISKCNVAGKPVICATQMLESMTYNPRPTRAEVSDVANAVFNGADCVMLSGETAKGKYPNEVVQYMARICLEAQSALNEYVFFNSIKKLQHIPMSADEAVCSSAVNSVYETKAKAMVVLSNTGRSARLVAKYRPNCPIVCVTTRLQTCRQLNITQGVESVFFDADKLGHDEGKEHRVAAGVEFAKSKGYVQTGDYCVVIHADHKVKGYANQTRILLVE
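ATP generated from ADP (0.1 mM) and PEP (0.5 mM) by 0.1 nM LmPK over 1 h at room temperature (pH 7.2 imidazole buffer) was detected by coupled luciferase luminescence. Values were normalized to uninhibited and no-enzyme wells.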
Shiga inhibitor: inhibitors of Shiga toxin in Vero cells. Vero cells, Shiga toxin protein synthesis inhibition reporter. inhibition, % at 38.7 µM. hit rate 9.2% among 290,000. AID 2315; in the data active = inhibition mostly above about 28%, no sharp cut-off; inactive = mostly below about 43%; also: 0% is about no effect
CHX counter: counter-screen for Shiga toxin inhibitors: cycloheximide protein synthesis inhibition. cell reporter, cycloheximide protein synthesis inhibition counterscreen. max response, %. hit rate 12% among 300,000; in the data active = max response mostly above about 13%, no sharp cut-off; inactive = mostly below about 14%; also: read at 38.3 µM for the half of the compounds with a filed dose; 0% is about no effect
Pf growth 96h: P. falciparum growth inhibition at 96 hour, primary screen for plastid delayed-death inhibitors | P. falciparum luciferase reporter growth, 96 h | Potency, µM (highest dose often 28.7 µM), for inactives: top-dose activity change, negative = inhibition, hits mostly inhibitors | hit rate 6.9% among 320,000; also: potency is read from the fitted curve at half-maximal effect; % is scaled to controls: 0 for no effect and ±100 for the full control effect
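Plates of compound plus infected erythrocytes (2% hematocrit, 0.05% parasitemia final) incubate 96 hours, 37 C, 5% CO2. Detection reagent added; reduced luminescence from the parasites' luciferase reporter flags inhibition.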
Pf growth 48h: inhibits P. falciparum growth in the first generation, 48 h; P. falciparum luciferase growth in erythrocytes, 48 h; Potency, µM (doses to about 28.7 µM), for the others: at the highest dose activity change, negative = inhibition, actives largely listed as inhibitors; hit rate 5.9% among 310,000; AID 504832; also: potency is read from the fitted curve at half-maximal effect; % is scaled to controls: 0 for no effect and ±100 for the full control effect
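In quantitative HTS format, infected erythrocytes bearing luciferase-reporter parasites were treated for a single generation at 37 C. Luminescence after adding detection reagent served as the growth measure.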
An asterisk follows results filed as active; i = inactive; ? = inconclusive; . = not tested or not shown. An excerpt weighted towards active compounds, which were near 22% of everything screened. Unless noted, calls follow the shape of the dose curve; as a rule, active = well fitted inhibition curve with a large enough effect; inconclusive = small, poorly fitted or top-dose-only effect, or another doubt; inactive = no such curve, though single readings can be large or run the other way.

SMILES	LmPK inh	Shiga inhibitor	CHX counter	Pf growth 96h	Pf growth 48h
COc1ccc(CN2CCN(Cc3cc(=O)oc4cc(C)ccc34)CC2)c(OC)c1OC	2%	-8	2	9.3µM*	?
CCN(CC#CCC1(O)c2ccccc2-c2ccccc21)C(C)C	0%	12	-4	-4%	?
CN(C)C(=O)CSc1nnc(-c2cccnc2)n1-c1ccccc1	-3%	19	1	?	.
COCCNCc1nc2sc(C)c(-c3ccccc3)c2c(=O)[nH]1	-3%	23	-2	2%	4%
Cc1cc(C)nc(NC(=NCCc2c[nH]c3ccccc23)NC(=O)Nc2ccccc2)n1	3%	-6	-3	4.7µM*	5.2µM*
CC(C)N1CCc2c(sc(NC(=O)c3ccc4ccccc4c3)c2C(N)=O)C1	-13%	-20	10	9.3µM*	10µM*
CSc1ccccc1C(=O)Nc1ccc2c(c1)OCCO2	-20%	64	23	?	37%
C=CCN(CC=C)C(=O)c1ccc(OC2CCN(S(=O)(=O)N(C)C)CC2)cc1	5%	87*	53*	i	-19%
CCc1ccc(NC(=O)c2cnn3ccccc23)cc1	-20%	4	43*	1.2µM*	.
CCOc1ccc(CCNC(=O)C2=C(C)C(=O)OC23CCCCC3)cc1OCC	-1%	-17	-2	-8%	-22%
CCN(CC)CCN1C(=O)C(O)=C(C(=O)c2cc3cccc(OC)c3o2)C1c1ccc(F)cc1 (configuration not stated)	-1%	-2	-2	55%	38%
Oc1[nH]c2ccccc2c1N=Nc1ccccc1F	-3%	125*	21*	?	241%
CCOC(=O)CCCCCN1C(=O)c2cccc3cccc(c23)C1=O	0%	8	-1	6.6µM*	34%
COc1ccc(NC(=O)Nc2nc(C)cc(C)n2)c(OC)c1	3%	-5	1	50%	51%
O=C(/C(=C/O)N=Nc1ccccc1Cl)c1ccccc1	5%	98	31*	?	?
O=C1C=C(c2ccc(Oc3ccccc3)cc2)C[C@@H](c2ccc3c(c2)OCO3)C1	.	.	.	-11%	1%
COc1ccc(C(=O)CNc2cccc(F)c2)cc1	-4%	87*	50*	4%	46%
COc1cc(OC)c(OC)cc1CNC(=O)CCN1C(=O)c2cccc([N+](=O)[O-])c2C1=O	0%	-5	-11	15%	6%
CCOc1ccc2nc(NC(=O)C3CCN(c4cnccn4)CC3)sc2c1	1%	48	-3	28%	9.3µM*
CCN(CC(=O)Nc1ccc(NC(C)=O)cc1)C(=O)CCCc1nc2ccccc2s1	.	.	.	?	-23%
CC(C)N1CCc2c(sc(NC(=O)CCS(=O)(=O)c3ccccc3)c2C#N)C1	5%	17	5	?	-28%
COc1ccc(CNC(=O)CSCc2ccccc2Cl)cc1	1%	66*	62*	-9%	26%
COc1ccc(C)cc1N1CC(C(=O)Nc2ccccc2C(=O)NC2CC2)CC1=O (configuration not stated)	.	.	.	-12%	?
CCOC(=O)N1CCN(C(=O)c2ccc(Cn3c(=S)[nH]c4cc5c(cc4c3=O)OCO5)cc2)CC1	-12%	-7	-1	?	13µM*
Cc1cccc(OCc2nnc(SCC(=O)NC3CCCC3)n2C)c1	0%	9	-2	-5%	-4%
SMILES	LmPK inh	Shiga inhibitor	CHX counter	Pf growth 96h	Pf growth 48h
CCN(CC)S(=O)(=O)c1ccc(OC)c(NC(=O)Cc2cccs2)c1	-4%	-11	32*	20%	-4%
Cc1cccc(/C(N)=N/OC(=O)COc2ccccc2Cl)c1	-2%	21*	66*	?	52%
Cc1csc(NC(=O)Cc2ccc(F)cc2)n1	8%	77*	34*	156%	100%
CCC(CC)N1CCN(C(=O)c2cc(OC)c(OC)c(OC)c2)CC1	1%	-8	1	?	-1%
Cc1ccc(N(Cc2ccco2)C(=O)c2cccc(S(=O)(=O)N(C)C)c2)cc1	-10%	-2	8	-17%	?
CC(=O)c1ccc(OC2OCCOC2Oc2ccc(C(C)=O)cc2)cc1 (configuration not stated)	-1%	-9	-3	27%	18%
Cc1nnc(SCC(=O)c2ccc(C(C)C)cc2)s1	-2%	74*	31*	10%	32%
S=C(N/N=C1\CCc2ccccc21)NC1CCCCC1	-2%	112*	32*	-50%	?
